Reference: PubChem BioAssay AID1376 (SRMLSC, 2008)
Among all 220,000 compounds or so, about 530 (0.24%) were called active. Cut-off read from the data, not from the text of the source: active = inhibition above about 13%; inconclusive = no clear call, values can overlap the other calls; inactive = below that. This excerpt belongs to a sample that is enriched for actives. Entries with a potency or affinity are not part of this list.

biological target: Bifunctional protein GlmU (Mycobacterium tuberculosis (strain ATCC 25618 / H37Rv)) (UniProt P9WMN3); assay: inhibition of mycobacterial GlmU enzyme – biochemical, glucosamine-1-phosphate acetyltransferase (AID 1376);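 note: 0% = complete reaction with vehicle and 100% = reaction without substrate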; conditions: M. tuberculosis GlmU acetyltransferase enzyme assay; stronger effect = higher value;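 tested at 30 µM in the primary screen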
Sequence (P9WMN3 whole entry, looked up): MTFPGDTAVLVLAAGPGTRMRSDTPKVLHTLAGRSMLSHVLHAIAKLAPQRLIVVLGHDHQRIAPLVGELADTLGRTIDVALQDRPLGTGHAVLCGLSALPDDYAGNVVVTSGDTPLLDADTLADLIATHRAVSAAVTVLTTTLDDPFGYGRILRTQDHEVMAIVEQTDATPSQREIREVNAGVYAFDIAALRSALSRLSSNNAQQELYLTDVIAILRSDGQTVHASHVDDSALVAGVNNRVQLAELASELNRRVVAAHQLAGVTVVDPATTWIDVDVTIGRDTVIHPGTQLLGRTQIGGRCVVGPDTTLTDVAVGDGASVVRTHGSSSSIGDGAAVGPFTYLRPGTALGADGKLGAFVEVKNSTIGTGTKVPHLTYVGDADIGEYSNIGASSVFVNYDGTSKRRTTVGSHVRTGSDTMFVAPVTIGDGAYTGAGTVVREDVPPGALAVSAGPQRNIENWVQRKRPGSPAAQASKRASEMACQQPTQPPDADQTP

| Compound | inhibition |
| --- | --- |
| O=C1CCCC(O)=C1N=Nc1ccc2c(c1)OCO2 | 1.81% (inactive) |
| O=S(=O)(Nc1ccc2c(c1)oc1ccccc12)N1CCCC1 | 5.63% (inactive) |
| O=C1NN(c2ccc(Cl)cc2)C(=O)/C1=C\c1ccc(-c2cccc(C(=O)O)c2)o1 | 30.9% (active) |
| CCN(CC)c1ccc(/C=c2\sc3nc4ccccc4n3c2=O)c(O)c1 | -2.52% (inactive) |
| CC(=O)Nc1cccc(NC(=O)CSc2ccc(C(F)(F)F)cc2[N+](=O)[O-])c1 | 1.81% (inactive) |
| CSc1cccc(NC(=O)C2CCCN2S(=O)(=O)c2ccc(Br)s2)c1 (stereo not drawn) | 7.56% (inactive) |
| COc1ccc2ccccc2c1C1CC(=O)N2CN(C)CSC2=C1C#N (stereo not drawn) | 13.8% (active) |
| CC[N+](CC)(CC)CCCOC(=O)C(O)(c1ccccc1)C1CCCCC1 (stereo not drawn) | -1.3% (inactive) |
| Cc1cc(C)c(C(=O)COC(=O)c2cc([N+](=O)[O-])ccc2NCCO)cc1C | 0.91% (inactive) |
| CN(C)/C=C/C(=O)C(Cl)(Cl)Cl | -0.97% (inactive) |
| CC(C)C(OC(=O)c1ccco1)C(=O)NC1CCCCC1 (stereo not drawn) | 1.45% (inactive) |
| COc1cc(N=c2ssnc2Cl)cc(OC)c1 | 12.8% (inactive) |
| Cc1c(O)c2ccccc2oc1=O | 1.82% (inactive) |
| Cc1oc2c(O)c(O)ccc2c(=O)c1-c1cnn(-c2ccccc2)c1 | 15% (active) |
| COC(=O)c1ccc(N=NNc2ccccc2)cc1 | 4.94% (inactive) |
| COc1ccc(/C=N/n2c(-c3ccco3)nc3ccccc3c2=O)cc1 | -1.21% (inactive) |
| O/C(=C\Sc1nnc(Cc2ccccc2)o1)c1ccc(Br)cc1 | 9.57% (inactive) |
| COc1ccc(-c2c3c(=O)n(C)c(=O)n(C)c3cn2-c2ccc(O)cc2)cc1 | -0.66% (inactive) |
| NS(=O)(=O)c1ccc(CNC(=O)NC2(c3ccccc3)CC2)cc1 | -5.17% (inactive) |
| COc1cccc(C(=O)O/N=C(\N)c2ccc([N+](=O)[O-])cc2)c1 | -5.75% (inactive) |
| O=C(N/N=C/C=C/c1ccco1)/C(=C/c1ccccc1)NC(=O)c1ccccc1 | 3.94% (inactive) |
| CCOC(=O)N1CCN(CC(=O)N2c3ccccc3CCc3ccccc32)CC1 | -2.37% (inactive) |
| CCOC(=O)c1oc2nc(CC(C)C)c3c(c2c1N)CCCC3 | 2.38% (inactive) |
| O=S(=O)(N1CCOCC1)n1cnc2ccccc21 | 3.88% (inactive) |
| CCNC1=C(Cl)C(=O)c2ccccc2C1=O | -3.8% (inactive) |

| Compound | inhibition |
| --- | --- |
| CCC(=O)Nc1c(C)cc(C)cc1Cl | 2.67% (inactive) |
| O=C1c2cccnc2C(=O)N1C1CCCCC1 | 6.11% (inactive) |
| CCOc1ccc(Nc2nc3ccccc3c(=O)s2)cc1 | 13.8% (active) |
| Cc1ccc(-n2ncc3c(=O)[nH]c(SC(C)C)nc32)cc1 | -6.03% (inactive) |
| Oc1ccc(/C=N/NC(=S)Nc2cccnc2)c(O)c1 | 3.56% (inactive) |
| Oc1ccc(N=Nc2nccs2)c(O)c1 | 53.5% (active) |
| Cc1ccc(Nc2c(-c3ccc(N4CCOCC4)cc3)nc3cnccn23)cc1 | -2.79% (inactive) |
| O=C(O)c1cccc(N2C(=O)/C(=C/c3ccc(SCc4ccc(Cl)cc4)o3)SC2=S)c1 | 33.7% (active) |
| CCOc1cc(C2C(C(=O)OC)=C(C)N=C3SC(C)C(=O)N32)ccc1OC(C)=O (stereo not drawn) | -1.96% (inactive) |
| CCOc1ccccc1NC(=S)N(CCOC)C1CCN(C(C)=O)CC1 | 1.9% (inactive) |
| O=C(CC(NC(=O)c1ccccc1Cl)c1ccccc1)NC1=NCCS1 (stereo not drawn) | 2.83% (inactive) |
| Cc1ccc(N(CC(=O)NCCSCc2ccco2)S(=O)(=O)c2ccc(C)cc2)cc1 | -1.27% (inactive) |
| CCn1c(SCC(=O)N2CCc3ccccc32)nnc1-c1c[nH]c2ccccc12 | 6.94% (inactive) |
| CCn1c2ccccc2c2cc(NC(=O)CSc3nnc(-c4ccc(OC)cc4)n3N)ccc21 | 1.4% (inactive) |
| CCC1=NN2C(=N)/C(=C\c3ccc(SCc4ccco4)o3)C(=O)N=C2S1 | 4.74% (inactive) |
| CCOC(=O)C1C(=O)NC(SCC(=O)OC)=C(C#N)C1c1ccccc1OCC (stereo not drawn) | -2.95% (inactive) |
| CCCCNC(=O)CSc1nc2ccc(N3CCOCC3)cc2c(=O)n1CCc1ccccc1 | -5.21% (inactive) |
| COc1ccc(OC)c(NC(=O)CCN2CCCCCC2)c1 | -10.2% (inactive) |
| Clc1ccc(-c2nnc(-c3ccco3)nc2N2CCCCC2)cc1 | -2.38% (inactive) |
| Cc1cc(/C=N/Nc2ccc([N+](=O)[O-])cn2)c(C)n1-c1ccccc1 | -0.82% (inactive) |
| O=c1c2c([nH]c3ccccc13)CCCC2 | 1.46% (inactive) |
| O=C(N/N=C/C1=Cc2ccccc2OC1)c1ccncc1 | -1.23% (inactive) |
| CCN(CC)C(=O)c1ccc2c(c1)C1C(Cl)C(Sc3ccccc3[N+](=O)[O-])CC1C(C(=O)O)N2 (stereo not drawn) | -0.47% (inactive) |
| O=C(/C=C/NNC(=O)c1ccccc1)c1ccc(Br)cc1 | -1.06% (inactive) |
| CCCC(c1nnnn1CCc1ccccc1)N1CCN(C(=O)c2ccco2)CC1 (stereo not drawn) | 5.26% (inactive) |

| Compound | inhibition |
| --- | --- |
| CCN1CCN(C(=O)C23CCC(C)(C(=O)C2Br)C3(C)C)CC1 (stereo not drawn) | 5.77% (inactive) |
| CC(Cc1ccsc1)NC(=O)CCc1nnc(COc2ccccc2)o1 (stereo not drawn) | -0.64% (inactive) |
| O=C(CSc1nc2ccccc2s1)CSc1nc2ccccc2s1 | -0.56% (inactive) |
| O=c1[nH][nH]cc1C=Nc1ccccc1O | -0.91% (inactive) |
| Cc1ccc(S(=O)(=O)NC2OC(=O)C(Cl)=C2Cl)cc1 (stereo not drawn) | 13.1% (active) |
| Cc1ccc(NC(=O)CN2C(=O)S/C(=C/c3ccc(-c4cccc(C(=O)O)c4)o3)C2=O)cc1 | 13.1% (active) |
| Cc1ccc(C(=O)NC(=S)NNC(=O)CC#N)cc1 | -2.12% (inactive) |
| Cc1c(-c2ccco2)[n+](=O)c2c(n1[O-])CCCCC2 | 3.97% (inactive) |
| COc1cc(C(=O)N2CCN=C2c2ccccc2)cc(OC)c1OC | -4.46% (inactive) |
| CN/N=C(\Cc1nc2ccccc2[nH]1)c1ccc([N+](=O)[O-])cc1 | 2.32% (inactive) |
| O=C1C2C3C=CC(C3)C2C(=O)N1CCCCN1C(=O)C2C3C=CC(C3)C2C1=O (stereo not drawn) | 4.77% (inactive) |
| Cc1cc(/C=c2/sc3nc4ccccc4n3c2=O)c(C)n1-c1ccccn1 | 6.87% (inactive) |
| CN(C)c1nc(-c2ccccc2)nc(-c2ccc(Cl)cc2)c1C#N | -2.64% (inactive) |
| CC(=O)NC(=O)NC1OC(=O)C(Cl)=C1Cl (stereo not drawn) | 2.53% (inactive) |
| Cc1ccc(C(=O)Nc2ccc(O)cc2C(=O)O)cc1C | 1.76% (inactive) |
| CCS(=O)(=O)c1c([N+](=O)[O-])ncn1C | 5.34% (inactive) |
| O=C(O)CCCN1C(=O)/C(=C\c2ccco2)SC1=S | 23.1% (inactive) |
| Cc1c(Br)c(=O)oc2c(Br)c(O)ccc12 | 4.5% (inactive) |
| c1cncc(-c2nnc3n2CCC3)c1 | -0.26% (inactive) |
| Cc1cc(C)n(-c2ccc(C(=O)OCC(=O)Nc3ccc(S(=O)(=O)N4CCOCC4)cc3)cc2)n1 | 12.8% (active) |
| CCCCN(CC)CCNC(=O)c1cn(-c2ccc(Cl)cc2)c(=O)c2ccccc12 | -2.06% (inactive) |
| O=C(O)CC(C(=O)O)N1C(=O)/C(=C/C=C/c2ccco2)SC1=S (stereo not drawn) | 17.9% (active) |
| O=[N+]([O-])c1cc(/C=N\Nc2nc(-c3ccccc3)cs2)ccc1O | 7.14% (inactive) |
| O=C1/C(=C\c2ccc(Br)o2)Cc2ccccc21 | 8.39% (inactive) |
| CC1CN=C(NCCc2ccccc2)S1 (stereo not drawn) | -5.97% (inactive) |

| Compound | inhibition |
| --- | --- |
| Cn1cccc1/C=C1\C(=O)NC(=O)N(Cc2ccccc2)C1=O | 13.2% (active) |
| CC1CCN(C(=O)CCCOc2ccc(Cl)cc2)CC1 | -3.73% (inactive) |
| CC(C)(C)c1ccc(/C=N/Nc2cccc(C(=O)O)c2)cc1 | -6.54% (inactive) |
| Cc1cc(N2CCN(Cc3nc(-c4ccc(F)cc4)oc3C)CC2)cc(C)n1 | -0.06% (inactive) |
| N#Cc1c(N2CCCCC2)nc(N)c2c(N)nc(SCC(=O)O)cc12 | 13.1% (active) |
| O=C(/C=C/c1ccco1)Nc1cccnc1Cl | 0.97% (inactive) |
| CCc1cccc(C)c1NC(=S)N(CCN(C)C)C(C)c1ccco1 (stereo not drawn) | -1.5% (inactive) |
| Cc1ccccc1NC(=O)CN1C(=O)S/C(=C\c2ccc(-c3cc(C(=O)O)ccc3C)o2)C1=O | 19.2% (inactive) |
| COc1cccc(N=Nc2c(=O)[nH]n3c(=O)c4c([nH]c23)CCC4)c1 | 5.17% (inactive) |
| OCCC1CN(CC(c2ccccc2)c2ccccc2)CCN1C1CCCC1 (stereo not drawn) | -0.28% (inactive) |
| O=C(O)c1cccc(NN=C2c3ccccc3-c3ccccc32)c1 | 1.86% (inactive) |
| CN1CCN(C(=S)Nc2ccccc2Cl)CC1 | 7.2% (inactive) |
| CCCCC(CC)C1OCC(CN2CCCCC2)O1 (stereo not drawn) | 7.5% (inactive) |
| Nc1ccc(Nc2ccccc2)c(S(=O)(=O)O)c1 | 36.2% (active) |
| O=C(NC(=S)Nc1cc(S(=O)(=O)N2CCOCC2)ccc1N1CCOCC1)c1ccco1 | 1.22% (inactive) |
| COc1ccc(/C=N/NC(=O)CCN2CCCCC2c2cccnc2)cc1Cn1cc([N+](=O)[O-])cn1 (stereo not drawn) | 12.8% (active) |
| O=C(O)C1CCCCC1C(=O)Nc1ccccc1Cl (stereo not drawn) | -0.88% (inactive) |
| CCn1c(CSc2nc3ccccc3s2)nnc1SCC(=O)c1ccc(O)cc1O | 13% (active) |
| CN1CCN(C(=O)C2=C[C@@H](C3CCCCC3)C[C@@H](OCc3ccc(CO)cc3)O2)CC1 | 0.67% (inactive) |
| CCCOC(=O)C1C2C=CC(C3CC23)C1C(=O)OCC(=O)c1ccccc1 (stereo not drawn) | 2.44% (inactive) |
| CC1(C)Cc2cccc(OCC(=O)N3CCN(S(=O)(=O)c4ccc(F)cc4)CC3)c2O1 | -1.15% (inactive) |
| CCC(c1c(C)[nH]oc1=O)c1c(C)[nH]oc1=O | 13.4% (active) |
| O=S(=O)(c1ccccc1)c1cc(O)ccc1O | 12.9% (active) |
